PubChem BioAssay (NCATS)
Records with an inconclusive call do not appear. A call without a number means that no potency is given here. The source made the active and inactive calls. The call rests on the fitted dose curve; in most records, active means well fitted cell-killing curve with a large enough effect; inconclusive means small, poorly fitted or top-dose-only effect, or effect the other way; inactive means flat fitted curve, though single readings scatter.

System: Es-2
Assay: Primary qHTS to identify gynecologic anti-cancer compounds using libraries of approved drugs and bioactive compounds (AID 1345084); further: nearly all actives have a fitted effect of over 55% in size
Settings: Gynecologic cancer cell panel viability, ATPlite luminescence, 48 h; series mostly up to 57.5 µM
How it was run: (§1)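 Five-concentration response, 48 h; readout is ATP-driven luciferase luminescence.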
Potency means the concentration at half of the fitted maximal effect.

Compound | Potency
CC(C)c1cnn2c(NCc3ccccc3)cc(N[C@@H](CO)[C@H](O)CO)nc12 | 1.58 µM (active)
CN1CCN(Cc2ccc(NC(=O)Nc3ccc(Oc4cc(NC(=O)C5CC5)ncn4)cc3)cc2C(F)(F)F)CC1 | 1.58 µM (active)
Cc1ccc2nc(NC(=O)CSc3nc4c(c(=O)n3-c3ccccc3)SCC4)sc2c1 | inactive
CC(C)c1noc(N2CCC(COc3ccc(-c4ccc(S(C)(=O)=O)cc4)nc3)CC2)n1 | inactive
C=CC(=O)Nc1cccc(Oc2nc(Nc3ccc(N4CCN(C)CC4)cc3OC)ncc2Cl)c1 | inactive
Cc1nc(Nc2n[nH]c3c2CN(C(=O)N[C@H](CN(C)C)c2ccccc2)C3(C)C)c2sccc2n1 | 8.91 µM (active)
Cc1c(C)n(Cc2ccc(-c3ccccc3C(=O)O)cc2)c2ccc(C(=O)N[C@@H](C)c3ccc([N+](=O)[O-])cc3)cc12 | inactive
CNC(=O)CN1CCC(Oc2cc3c(Nc4cccc(Cl)c4F)ncnc3cc2OC)CC1 | inactive
O=C(CCCCCCC(=O)Nc1ccc([C@H]2O[C@@H](CSc3nc(-c4ccccc4)c(-c4ccccc4)o3)C[C@@H](c3ccc(CO)cc3)O2)cc1)NO | inactive
NC1(Cc2ccc(Cl)cc2)CCN(c2ncnc3[nH]ccc23)CC1 | inactive
Cc1[nH]nc2ccc(-c3cncc(OC[C@@H](N)Cc4ccccc4)c3)cc12 | 8.91 µM (active)
Cc1ccc(C(=O)Nc2cccc(C(F)(F)F)c2)cc1-c1ccc2nc(NCCN3CCOCC3)ncc2c1 | 11.2 µM (active)
O=c1c2ccccc2nc2n1CCc1c-2[nH]c2ccccc12 | inactive
CN(C)Cc1c(C(=O)NCCOc2ccc(C(=O)NO)cc2)oc2ccccc12 | 5.01 µM (active)
COc1cc(C(=O)N2CCC(N3CCN(C)CC3)CC2)ccc1Nc1ncc2c(n1)N(C)c1ccccc1C(=O)N2C | inactive
NCC(=O)Nc1ccc(-n2nc(C(F)(F)F)cc2-c2ccc3c(ccc4ccccc43)c2)cc1 | inactive
Cc1cc(CN2CCN(c3c(Br)cnc4nc(-c5ccc(N6CCN(C)CC6)cc5)[nH]c34)CC2)no1 | inactive
CCS(=O)(=O)c1cccc(-c2cc(C(=O)NC3CCN(C)CC3)c(C)c3[nH]c4ncc(C)cc4c23)c1 | 12.6 µM (active)
CN1CCC(CNc2ccc3ncc(-c4cccc(OC(F)(F)F)c4)n3n2)CC1 | inactive
Cc1cn2c(-c3cn[nH]c3)cnc2c(Nc2ccc(C(=O)N3CCNCC3)cc2F)n1 | inactive

System: HeLa
Assay: as above
Settings: Gynecologic cancer cell panel viability, ATPlite luminescence, 48 h; series mostly up to 57.5 µM
How it was run: as §1

Compound | Potency
CC(C)c1cnn2c(NCc3ccccc3)cc(N[C@@H](CO)[C@H](O)CO)nc12 | 2.82 µM (active)
CN1CCN(Cc2ccc(NC(=O)Nc3ccc(Oc4cc(NC(=O)C5CC5)ncn4)cc3)cc2C(F)(F)F)CC1 | 0.891 µM (active)
Cc1ccc2nc(NC(=O)CSc3nc4c(c(=O)n3-c3ccccc3)SCC4)sc2c1 | inactive
O=C(CCCCCCNC(=O)c1cnc(N(c2ccccc2)c2ccccc2)nc1)NO | 11.2 µM (active)
CNC(=O)c1ccccc1Nc1nc(Nc2ccc(N3CCOCC3)cc2OC)ncc1Cl | 5.01 µM (active)
CC(C)c1noc(N2CCC(COc3ccc(-c4ccc(S(C)(=O)=O)cc4)nc3)CC2)n1 | inactive
Cn1c(=O)n(-c2ccc(C(C)(C)C#N)cc2)c2c3cc(-c4cnc5ccccc5c4)ccc3ncc21 | inactive
C=CC(=O)Nc1cccc(Oc2nc(Nc3ccc(N4CCN(C)CC4)cc3OC)ncc2Cl)c1 | inactive
Cc1nc(Nc2n[nH]c3c2CN(C(=O)N[C@H](CN(C)C)c2ccccc2)C3(C)C)c2sccc2n1 | 8.91 µM (active)
Cc1c(C)n(Cc2ccc(-c3ccccc3C(=O)O)cc2)c2ccc(C(=O)N[C@@H](C)c3ccc([N+](=O)[O-])cc3)cc12 | inactive
CC1(C)CC(=O)c2c(C(F)(F)F)nn(-c3ccc(C(N)=O)c(NC4CCC(OC(=O)CN)CC4)c3)c2C1 (configuration not stated) | inactive
CNC(=O)CN1CCC(Oc2cc3c(Nc4cccc(Cl)c4F)ncnc3cc2OC)CC1 | inactive
O=C(CCCCCCC(=O)Nc1ccc([C@H]2O[C@@H](CSc3nc(-c4ccccc4)c(-c4ccccc4)o3)C[C@@H](c3ccc(CO)cc3)O2)cc1)NO | inactive
NC1(Cc2ccc(Cl)cc2)CCN(c2ncnc3[nH]ccc23)CC1 | inactive
Cc1[nH]nc2ccc(-c3cncc(OC[C@@H](N)Cc4ccccc4)c3)cc12 | 2.24 µM (active)
Cc1ccc(C(=O)Nc2cccc(C(F)(F)F)c2)cc1-c1ccc2nc(NCCN3CCOCC3)ncc2c1 | 11.2 µM (active)
O=c1c2ccccc2nc2n1CCc1c-2[nH]c2ccccc12 | inactive
CN(C)Cc1c(C(=O)NCCOc2ccc(C(=O)NO)cc2)oc2ccccc12 | 2.82 µM (active)
CCCCOc1c(C(=O)c2c(F)cc(C)cc2F)cnc2n[nH]cc12 | 8.91 µM (active)
Cc1cc(CN2CCN(c3c(Br)cnc4nc(-c5ccc(N6CCN(C)CC6)cc5)[nH]c34)CC2)no1 | 1.58 µM (active)
CCS(=O)(=O)c1cccc(-c2cc(C(=O)NC3CCN(C)CC3)c(C)c3[nH]c4ncc(C)cc4c23)c1 | 1.58 µM (active)
CN1CCC(CNc2ccc3ncc(-c4cccc(OC(F)(F)F)c4)n3n2)CC1 | inactive
